# SK-BR-3 tox 24h: SK-BR-3 proliferation inhibitors. SK-BR-3 viability, CellTiter-Glo ATP luminescence, 24 h; stronger effect = lower value. viability, % at 10 µM. 41,000 tested, 0.47% active;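 active means viability at or below the median of all test compounds minus 3 SD, in both replicates if run twice, cut at about 45% in these data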
# HER2 expr 66K: inhibitors of human Her2 kinase expression; SKBR-3 HER2 protein level, AlphaScreen, 18-24 h; stronger effect = lower value; HER2 level % of control, % at 10 µM; 65,000 tested, 0.69% active; AID 645;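 active means HER2 level under 5% of the carrier-only control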
# Target sequence (P04626 whole entry, looked up): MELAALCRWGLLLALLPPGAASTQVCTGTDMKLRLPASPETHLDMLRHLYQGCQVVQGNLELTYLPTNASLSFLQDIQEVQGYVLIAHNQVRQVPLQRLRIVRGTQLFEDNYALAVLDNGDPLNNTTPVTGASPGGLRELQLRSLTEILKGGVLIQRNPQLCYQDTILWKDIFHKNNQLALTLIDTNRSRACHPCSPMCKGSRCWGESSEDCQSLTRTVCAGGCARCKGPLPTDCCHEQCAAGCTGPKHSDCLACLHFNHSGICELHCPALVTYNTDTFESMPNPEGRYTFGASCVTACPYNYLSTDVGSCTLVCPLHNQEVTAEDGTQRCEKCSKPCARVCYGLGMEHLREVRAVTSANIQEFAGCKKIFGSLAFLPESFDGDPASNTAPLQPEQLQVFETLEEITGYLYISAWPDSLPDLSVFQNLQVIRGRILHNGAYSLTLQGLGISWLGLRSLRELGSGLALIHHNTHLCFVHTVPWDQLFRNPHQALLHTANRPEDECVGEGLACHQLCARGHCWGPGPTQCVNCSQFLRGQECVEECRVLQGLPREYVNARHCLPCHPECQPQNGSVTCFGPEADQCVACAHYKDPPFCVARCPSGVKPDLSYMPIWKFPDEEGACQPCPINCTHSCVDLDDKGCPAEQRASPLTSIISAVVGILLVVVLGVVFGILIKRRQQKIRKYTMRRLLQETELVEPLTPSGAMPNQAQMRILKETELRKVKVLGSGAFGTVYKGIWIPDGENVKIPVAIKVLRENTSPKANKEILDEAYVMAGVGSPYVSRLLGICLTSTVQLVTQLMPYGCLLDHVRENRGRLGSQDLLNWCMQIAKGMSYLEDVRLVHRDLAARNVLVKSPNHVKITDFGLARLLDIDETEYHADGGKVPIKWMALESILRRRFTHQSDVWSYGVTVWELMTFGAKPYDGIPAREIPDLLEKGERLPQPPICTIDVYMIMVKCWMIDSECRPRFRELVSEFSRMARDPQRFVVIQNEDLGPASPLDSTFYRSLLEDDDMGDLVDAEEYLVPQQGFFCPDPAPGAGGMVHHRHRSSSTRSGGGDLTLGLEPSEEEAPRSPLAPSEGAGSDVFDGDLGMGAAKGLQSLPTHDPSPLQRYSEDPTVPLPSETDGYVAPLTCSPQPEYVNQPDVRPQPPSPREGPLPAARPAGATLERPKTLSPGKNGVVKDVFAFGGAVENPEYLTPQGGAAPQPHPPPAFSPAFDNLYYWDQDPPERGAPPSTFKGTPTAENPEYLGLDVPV
# BAP1 block: blocks human BAP1 ubiquitin-AMC hydrolysis. 72,000 tested, 0.48% active. calls only at 20 µM. recombinant BAP1, Ub-AMC hydrolysis fluorescence kinetic; stronger effect = lower value;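 active means activity remaining at or below 50% of control, provided the compound also passes the data quality filters; inactive means the rest, including low values that fail the filters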
# TNAP act DEA: activates human TNAP at intermediate phosphate acceptor concentration | P05186 | 64,000 tested, under 10 active | activation factor at 20 µM | AID 813 | purified TNAP, CDP-star luminescence, 100 mM DEA, 30 min; stronger effect = higher value; scale: 0 levamisole-inhibited, 1 vehicle-only enzyme;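 active means activation factor of at least 2 at 20 µM, relative to controls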
# E coli RNAP: Escherichia coli RNA polymerase inhibition. P0A8V2. E. coli RNA polymerase, fluorescence transcription assay. inhibition, %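 (tested at 10 µM)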. 62,000 tested, 0.2% active. AID 559; in the data active means inhibition above about 20%
# Numbers stand for hits; - = inactive; . = no result given; + = active, no number. Hits are enriched below; roughly 1.4% of the tested compounds scored in any of these assays.
SMILES,SK-BR-3 tox 24h,HER2 expr 66K,BAP1 block,TNAP act DEA,E coli RNAP
COc1ccc(C(=O)CSc2nnc(CNC(=O)c3ccc(OC)c(OC)c3)n2C)cc1,-,-,-,-,-
CCCCCN=Cc1c(C)[nH]n(-c2nc3ccccc3s2)c1=O,.,-20,-,-,-
CN(Cc1cc2ccccc2[nH]c1=O)C(=O)C1CCCCC1,-,-,-,-,-
CCOC(=O)N1CCN(CCC(=O)Nc2ccc(OC(F)(F)F)cc2)CC1,37,-,-,-,-
CCc1nnc(NC(=O)c2ccc(S(=O)(=O)N(CCOC)CCOC)cc2)o1,35,-,-,-,-
CCOc1cc(C)nc(N2CCCC(C(=O)NCc3ccccc3F)C2)n1 (configuration not stated),-,-,-,-,-
CC(=O)NC(Cc1c[nH]c2ccccc12)C(=O)OCC(=O)Nc1ccc2c(c1)OCO2 (configuration not stated),.,-33,-,-,-
COc1ccc2oc(=O)c(-c3nnc(NCc4ccco4)s3)cc2c1,.,-11,.,-,-
COc1ccc(-c2[nH]ncc2-c2ccccc2)c(O)c1C,.,.,-,.,.
O=C(c1ccc(F)cc1)N1CCc2ccccc2C1,.,.,-,.,.
CCOc1nc(C#N)nc(N2CCCCC2)n1,39,-,-,-,-
O=C(Nc1ccccc1[N+](=O)[O-])c1cccc(S(=O)(=O)NC2CCCCC2)c1,.,.,-,.,.
CCOc1ccc(C(=O)Nc2ccc(NC(=O)c3ccc(C(C)(C)C)cc3)cc2)cc1Cl,.,.,-,.,.
COc1cccc2c1C(=O)c1c(O)c3c(c(O)c1C2=O)C[C@@](O)(C(=O)CO)C[C@@H]3O[C@H]1C[C@H](N)[C@H](O)[C@H](C)O1,-,-,-,-,32
Cc1cc(-n2[nH]c(C)c(C)c2=O)nc(-c2ccccc2O)n1,39,-,-,-,-
CC(C(=O)NCC1(c2ccccc2)CCCC1)N1CCCC1 (configuration not stated),-,-,-,-,-
N#Cc1c(N)sc(=S)c2c1CCN(Cc1ccccc1)C2,.,0.0,-,-,-
CCCCCCNC(=O)C(C#N)c1nc2ccccc2nc1N1CCOCC1 (configuration not stated),-,-,-,-,-
Cc1cc2nc(NC3=NCN(Cc4ccc5c(c4)OCO5)CN3)nc(C)c2cc1C,-,-5.8,-,-,-
CC(=O)NC(=O)c1cc2ccccc2oc1=Nc1ccc(C)cc1,.,.,-,.,.
CCn1c2ccccc2c2cc(C3Nc4ccccc4NC4=C3C(=O)CC(c3ccc(OC)c(OC)c3)C4)ccc21 (configuration not stated),.,.,-,.,.
Cc1ccc(CNC(=O)c2cc3c(-c4ccc(Cl)cc4)nn(C)c3s2)o1,.,-17,-,-,-
O=S(=O)(CC(CN1CCCC1)N1CCCC1)c1ccc2ccccc2c1 (configuration not stated),-,-13,-,-,-
Cc1ccc(NC(=O)CNc2cccc(C)c2C)c(C)c1,.,-28,-,-,-
COc1ccc(OC)c(N2C(=O)[C@@H]3C(c4ccccc4Cl)=NO[C@@H]3C2=O)c1,-,-,-,-,-
SMILES,SK-BR-3 tox 24h,HER2 expr 66K,BAP1 block,TNAP act DEA,E coli RNAP
CSCC[C@H](NC(=O)NCc1ccc(F)cc1)C(=O)O,-,-15,-,-,-
CCOC(=O)c1c(C)n(-c2ccccc2Br)c2c1cc(O)c1ccccc12,.,.,-,.,.
CCN(CC)CC(=O)Nc1ccc(C)cc1C,.,.,-,.,.
O=C(O)C1=CC(=C(c2ccc(O)c(C(=O)O)c2)c2ccc(O)c(C(=O)O)c2)C=CC1=O,.,.,+,.,.
COc1ccc(CCN2CCC(Nc3nc4ccccc4n3Cc3ccc(F)cc3)CC2)cc1,24,-11,-,-,-
COc1ccc(-n2cnnc2SCC(=O)c2cc(C)n(Cc3cccs3)c2C)cc1,.,-21,-,-,-
Cn1c(=O)c2c(nc(NC3CCCCC3)n2Cc2ccc(F)cc2)n(C)c1=O,.,.,-,.,.
CN(C)CC1(c2ccccc2)CCCC1,25,-,-,-,-
COc1cc2c(C(=O)Nc3ccc4c(c3)OCO4)cn(CC(C)C)c(=O)c2cc1OC,-,-,.,-,-
COc1ccc(N2CCN(Cc3cc(=O)oc4c3ccc3ccccc34)CC2)cc1,-,-,+,-,-
COC(=O)CN(C#N)c1nc(SC)nc(N(C)C)n1,.,-,-,-,-
CCN1C(=O)CC(C)=Nc2ccccc21,.,.,-,.,.
COC(=O)COc1ccc(S(=O)(=O)Nc2ccc3c(c2)OCO3)cc1,-,-11,-,-,-
O=C(CSc1c2c(nc3ccc(Cl)cc13)CCCC2)N1CCN(C(=O)c2ccco2)CC1,-,-5.2,-,-,-
CC12C=CC(O1)C1C(=O)N(c3ccc(Br)cc3[N+](=O)[O-])C(=O)C12 (configuration not stated),.,.,-,.,.
CNC(=O)CN(C#N)c1nc(N(C)C)nc(N(C)C)n1,-,-20,-,-,-
COc1ccc(-c2oc3ncnc(NCCN4CCOCC4)c3c2-c2ccc(OC)cc2)cc1,-,-,.,-,-
COc1ccc(C2=NO[C@@H]3C(=O)N(c4c(C)cccc4C)C(=O)[C@H]23)cc1OC,-,-,-,-,24
COC(=O)c1ccc(-c2sc3nc(N4CCOCC4)c4c(c3c2N)CC(C)(C)OC4)o1,34,-,-,-,-
Cc1sc2ncnc(SCc3ccco3)c2c1C,.,-,-,-,-
Cc1ccccc1Nc1nc(N)nc(CSc2nnnn2-c2ccccc2)n1,.,-,-,-,-
Cc1cc(-c2nnco2)c(C)n1-c1ccc(F)cc1,-,4.7,.,-,-
CC(C)C(=O)N(Cc1cc2ccccc2[nH]c1=O)C(C)(C)C,-,-27,-,-,-
Cc1sc2ncnc(Sc3nnnn3-c3ccc(Cl)cc3)c2c1C,.,-13,.,-,-
FC(F)(F)c1ccc(N2CCOCC2)c(Nc2nc3ccccc3n3cnnc23)c1,.,-16,.,-,-
SMILES,SK-BR-3 tox 24h,HER2 expr 66K,BAP1 block,TNAP act DEA,E coli RNAP
CCOC(=O)c1c(NC(=O)c2cc(OC)c(OC)c(OC)c2)sc2c1CCC2,.,.,-,.,.
O=C(C(=O)c1ccc(F)cc1)c1ccccc1,.,.,-,.,.
CCc1cc2c(SCC(=O)O)ncnc2s1,.,-,-,-,-
O=C1CCCC2=C1C(c1ccccc1)CS2 (configuration not stated),.,.,-,.,.
Cc1ccc(CNC(=O)Cn2c(=O)oc3ccccc32)o1,38,-,-,-,-
COc1ccc(N2C(=O)C(CC(=O)O)S/C2=C\C(C)=O)cc1 (configuration not stated),31,-,.,-,-
CCOC(=O)NC1(Nc2ccc(Cl)cn2)Oc2ccccc2O1,.,-,-,-,25
Cc1cc2nc(NC3=NCN(CCN4CCOCC4)CN3)nc(C)c2cc1C,-,-,-,-,-
Cc1ccc(NC(=O)Cn2c(=O)n(CCCCC(=O)NCc3ccco3)c(=O)c3ccccc32)cc1,43,-,-,-,-

# Screening results (PubChem)
